We go through 14 compounds from PubChem BioAssay (NCI).

About 83,000 compounds went through this panel and 20% of them were active in at least one assay; those are over-represented in the sample as a whole.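 Each cell line was grown in a 96-well plate and treated with one concentration of compound for 48 hours. Values below 10 were considered active.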 Active and inactive are the calls of the source.

The assay concerns HCT-116 colon. The assay can be described thus: NCI-60 one-dose screen, 48 h (100 = growth as untreated, 0 = no growth, -100 = all killed). Conditions: 10 µM unless noted.
For `Fc1cc2c(cc1Cl)N(c1ncnc3ccc(-c4ccc5n[nH]nc5c4)cc13)CC2`, the growth was 96.7% (inactive).

Consider `COc1ccc(-c2noc(C(=O)O)c2-c2cc(OC)c(OC)c(OC)c2)cc1`, for which the growth is 19.4% (inactive).

On to `C=C1C(=O)O[C@H]2[C@H]1CC/C(Cn1cc(-c3ccccc3)nn1)=C\CC[C@@]1(C)O[C@@H]21`, for which the growth is -67.1% (active).

Turning to `O=C(NCCCl)Nc1ncccc1OCc1ccccc1`, the growth is 101% (inactive).

With `COc1ccc(/C=N/C2=C(C#N)C(c3ccccc3)c3ccc4ccccc4c3O2)cc1` (centres undefined), the growth was 10.3% (inactive).

As for `CCOC(=O)c1cc(C)n(-c2ccc(C(=O)O)cc2)c1C`, the growth was 67.5% (inactive).

`COc1cc(NS(=O)(=O)c2ccc(-c3cnc(C4CC4)o3)cc2)ccc1F`: the growth was 20.9% (inactive).

For the compound `CC(=O)N1N=C(c2ccc(Nc3nc(Nc4ccccc4)nc(Nc4ccccc4)n3)cc2)CC1c1cccc([N+](=O)[O-])c1` (centres undefined), the growth was 95.5% (inactive).

Regarding `COc1cc(C2c3cc(OC(C)=O)c(OC)cc3CC3C(=O)OCC32)ccc1OC(C)=O` (centres undefined), the growth is 98.2% (inactive).

For `O=c1c2cccc3c(N4CCCC4)ccc(c32)c2nc3ccccc3n12`, the growth was 54.7% (inactive).

Regarding `CCC(C)(C)C(=O)O[C@H]1C[C@@H](C)C=C2C=C[C@H](C)[C@H](CC[C@@H]3CC(SCCN)CC(=O)O3)[C@H]21` (some centres undefined), the growth was 37.5% (inactive).

As for `CCN(C)S(=O)(=O)Nc1cccc(Nc2ncnc3cc(NC(=O)CCl)ccc23)c1Cl`, the growth was 0.862% (active).

`CC(=O)Oc1ccc(C)cc1C`: the growth is 98.3% (inactive).

In the case of `O=C1NC2(Nc3ccccc31)C(=O)Nc1c(Cl)cc(Cl)cc12` (centres undefined), the growth was 98.6% (inactive).
